# High-throughput results (PubChem BioAssay)
# Only a selection was taken, and hits are over-represented in it overall.
# Shiga toxin inh: blocks Shiga toxin action in Vero cells | 290,000 compounds, 9.2% hits | inhibition, % at 38.7 µM | Vero cells, Shiga toxin protein synthesis inhibition reporter | AID 2315; in the data active means inhibition mostly above about 28%, no sharp cut-off; inactive means mostly below about 43%; further: 0% is about no effect
# CHX counter: affects cycloheximide protein synthesis inhibition readout, counter-screen; cell reporter, cycloheximide protein synthesis inhibition counterscreen; max response, %; 300,000 compounds, 12% hits; in the data active means max response mostly above about 13%, no sharp cut-off; inactive means mostly below about 14%; further: read at 38.3 µM for the half of the compounds with a filed dose; 0% is about no effect
# TbPYK inhibitor: inhibitors of Trypanosoma brucei pyruvate kinase; Q57TT1; TbPYK enzyme, Kinase-Glo Plus ATP luminescence, 45 min; Potency, µM (top dose mostly 76.8 µM), for the others: at the highest dose activity, negative = inhibition, most hits filed as inhibitors; 410,000 compounds, 0.12% hits; AID 624173; further: potency means the concentration at half of the fitted maximal effect; on the % scale 0 is the no-effect control and ±100 the full control effect; nearly all actives have a fitted effect of over 50% in size
#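 Luminescent Kinase-Glo Plus end-point after 45 min room-temperature reaction of T. brucei pyruvate kinase started with 130 uM ADP (final). Buffer TEA 50 mM pH 7.2 with KCl, MgCl2, BSA, Tween-20; titration-based qHTS with fitted concentration-effect curves.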
# RE007 growth inh: less growth of the S. pombe RE007 Vpr strain | 360,000 compounds, 0.21% hits | Potency, µM (highest dose often 92.2 µM), without a hit: at the highest dose activity change, negative = less growth, most hits filed as inhibitors | S. pombe RE007 Vpr strain, BacTiter-Glo ATP luminescence, 24 h; active means well fitted falling curve with a large enough effect; inconclusive means small, poorly fitted or top-dose-only effect; inactive means no such curve, though single readings can be large or run the other way; further: potency means the concentration at half of the fitted maximal effect; on the % scale 0 is the no-effect control and ±100 the full control effect; nearly all actives have a fitted effect of over 50% in size
#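 Fission yeast strain RE007, carrying one chromosomally integrated HIV-1 vpr copy, was seeded at OD 0.01 in PMG+AL medium with 23 nL pinned compound. After 24 h at 30 °C and 99% humidity, viability was read by BacTiter-Glo luminescence.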
# Giardia FBPA inh: Giardia lamblia aldolase inhibition. A8B2U2. 290,000 compounds, 0.71% hits. Potency, µM (series often up to 59.6 µM), for the others: at the top dose activity, negative = inhibition, most hits filed as inhibitors. purified Giardia FBPA; further: potency means the concentration at half of the fitted maximal effect; on the % scale 0 is the no-effect control and ±100 the full control effect; nearly all actives have a fitted effect of over 55% in size
# Target sequence (A8B2U2 whole entry, looked up): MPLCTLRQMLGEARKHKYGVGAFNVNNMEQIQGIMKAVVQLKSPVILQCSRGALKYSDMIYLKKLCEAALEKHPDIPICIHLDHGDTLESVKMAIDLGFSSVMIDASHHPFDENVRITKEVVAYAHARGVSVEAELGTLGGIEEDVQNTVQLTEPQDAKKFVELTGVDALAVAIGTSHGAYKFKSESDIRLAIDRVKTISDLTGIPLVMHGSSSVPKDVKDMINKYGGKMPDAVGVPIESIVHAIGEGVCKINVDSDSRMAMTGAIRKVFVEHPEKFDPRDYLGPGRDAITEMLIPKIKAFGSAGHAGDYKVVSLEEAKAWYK
#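 40 nM FBPA preincubated 10 min at RT with compound (up to 57.5 uM final), then substrate plus GAPDH/TPI/NAD/arsenate coupling and diaphorase/resazurin added. Fluorescence read after 20 min at RT, 525/598 nm.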
# LmPK inh: blocks Leishmania mexicana pyruvate kinase activity; purified LmPK, Kinase-Glo ATP luminescence, 1 h; Potency, µM (doses to about 57.5 µM), for the others: at the highest dose activity change, negative = inhibition, most hits filed as inhibitors; 290,000 compounds, 0.37% hits; AID 1721; further: potency means the concentration at half of the fitted maximal effect; on the % scale 0 is the no-effect control and ±100 the full control effect
#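 qHTS format; LmPK 0.1 nM; substrates PEP 0.5 mM and ADP 0.1 mM. One-hour room-temperature incubation, then coupled luciferase luminescence; 0.5 nM enzyme wells mark activation.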
# * hit, by the source's call; ? = inconclusive; · = no result given; + = active, no number; [ ] = another dose, or the depositor's remark. Unless noted, the call rests on the fitted dose curve; in most records, active means well fitted curve in the direction sought with a large enough effect; inconclusive means small, poorly fitted or top-dose-only effect, or another doubt; inactive means no such curve, though single readings can be large; an effect the other way counts as inactive or inconclusive.
SMILES,Shiga toxin inh,CHX counter,TbPYK inhibitor,RE007 growth inh,Giardia FBPA inh,LmPK inh
N#Cc1cccc(NC(=O)Nc2cccs2)c1,19.6,-1.8,1.9%,14.2%,-6.5%,-2.4%
COc1ccc(CNC(=O)c2ccccc2[N+](=O)[O-])cc1,-6.8,-2.2,-1.5%,10.8%,0.4%,-2.4%
Nc1ccc2oc(-c3cc(Br)ccc3Cl)nc2c1,3.7,-4.3,1.0%,-1.6%,-1.2%,5.5%
CO[C@H]1COC(=O)CCC[C@@H](C)[C@H](OC)COC(=O)[C@H]2CCCN2C(=O)C/C=C\[C@@H]1C,·,·,·,·,1.1%[12.9 µM],·
O=C(Cc1ccccc1F)OCC(=O)N1CCc2ccccc21,97.4*,63.8*,5.9%,-5.6%,-1.1%,-1.3%
C/C(CC(=O)Nc1ccc(Cl)cc1Cl)=N\NC(=O)c1ccncc1,19.2,18.7,0.4%,12.5%,-6.7%,2.2%
O=[N+]([O-])c1cccc2c([N+](=O)[O-])cccc12,·,·,-3.3%,-3.8%,·,·
Cc1cc(OCC(=O)N(C)Cc2ccccc2)ccc1Cl,23.7*,27.7*,-6.3%,3.6%,-1.9%,-15.0%
CCOC(=O)c1sc(NC(=S)NC(=O)CC(C)C)cc1C,48.9*,42.8*,-7.9%,3.0%,-12.2%,2.5%
Cc1ccc(-c2noc(-c3ccc(NCc4ccco4)c([N+](=O)[O-])c3)n2)cc1,·,·,-0.4%,·,·,·
Cc1ccc2c(c1)C(=O)OC(C(=O)Nc1ccccc1C(=O)O)C2 (stereo unspecified),·,·,-3.1%,·,·,·
O=C(c1ccc(C(F)(F)F)cc1)C1CCCN(C(=O)CN2C(=O)CSC2=O)C1 (stereo unspecified),52.8*,25.4*,-5.9%,-16.1%,-0.9%,-5.0%
O=[N+]([O-])c1ccc(NCc2ccccc2N2CCC(CO)CC2)nc1,-14.3,1.9,-22.8%,-10.1%,-1.5%,1.4%
O=C(CN1C(=O)CSc2ncccc21)Nc1cccc(Cl)c1,19.4,11.3,-11.7%,14.0%,-2.0%,-4.8%
N#C/C(=C1\CCCN1)c1ccc2ccccc2n1,17.7,28.6,4.1%,-1.3%,-8.2%,3.1%
Cc1cc(Cl)c2oc(C(=O)N3CCN(c4cnccn4)CC3)c(C)c2c1,·,·,-1.0%,4.3%,·,·
C/C(=N\NC(=O)C1=NNC(=O)C1C)c1cccs1 (stereo unspecified),90.2*,33.9*,-2.7%,-1.5%,-15.9%,-9.0%
NC(=O)c1ccccc1OCc1nnc(-c2ccccc2Br)o1,64.8*,19.0,-2.8%,-4.4%,3.6%,-4.5%
COc1ccc(C(=O)NC(=S)NNC(=O)c2ccco2)cc1,21.8,27.5*,-15.0%,-27.2%,6.9%,4.9%
CN(C)C(=O)COc1ccc2cc(-c3ccccc3)c(=O)oc2c1,54.5*,25.3*,-6.2%,-3.9%,5.5%,-3.9%
CCCn1c(=O)n(-c2cc(Cl)c(OC)cc2OC)c(=O)c2c3c(sc21)CN(C(C)=O)CC3,·,·,-0.2%,·,·,·
CCN=c1scc(C)n1/N=C/c1ccc(O)c(O)c1O,48.5,25.4*,?,-27.0%,?,-7.4%
O=C(Cn1cnc2ccccc21)c1ccc(Cl)cc1,47.8,28.1*,0.8%,-16.6%,7.4%,-3.2%
CN1CCc2c(sc(/N=C/c3cc(Cl)ccc3O)c2C#N)C1,101.1*,51.7*,-18.6%,?,-12.9%,-11.9%
CCn1c(-c2cc(-c3ccc(C)cc3)nc3ccccc23)n[nH]c1=S,21.5,16.5*,?,13.1%,-0.2%,3.7%
SMILES,Shiga toxin inh,CHX counter,TbPYK inhibitor,RE007 growth inh,Giardia FBPA inh,LmPK inh
Cc1ccc(-n2cnc3cc(C(=O)NC4CCCCCC4)ccc32)c(C)c1,·,·,1.7%,·,·,·
O=C(NCCN1C(=O)S/C(=C\c2cccs2)C1=O)c1ccco1,37.4,45.8*,-2.4%,0.5%,-1.7%,2.5%
CCCc1cc(=O)[nH]c(SCC(=O)Nc2ccc(C)cc2)n1,-19.0,-2.7,1.0%,7.2%,2.9%,-1.5%
Cc1cc(C)n(Cc2ccccc2)c(=O)c1S(=O)(=O)c1ccccc1,-13.7,-2.3,-15.9%,5.1%,2.8%,1.4%
Cc1ccc(C)c(C2=NNC(=NCc3ccccc3)SC2)c1,32.0*,25.3,?,-12.5%,-4.7%,-9.0%
CC(C)Cc1cc(CN2CCC(CO)(Cc3ccccc3)CC2)[nH]n1,-2.5,9.3,13.7%,-4.3%,4.1%,-1.8%
CCOc1ccc(CCNC(=O)CCCc2cc(-c3ccc(OCC)cc3)on2)cc1,·,·,-0.6%,·,·,·
c1ccc(-c2ccc(-c3nc(-c4ccncc4)no3)cc2)cc1,82.0,34.8*,-11.4%,13.3%,-0.8%,7.8%
CC(=O)Nc1nc(C)c(-c2csc(Nc3ccc(O)cc3)n2)s1,33.2,14.7*,-20.7%,9.5%,-8.4%,1.2%
C/C(=N/NC(=O)c1cc(C2CC2)[nH]n1)c1cccs1,5.1,24.8*,-5.5%,10.6%,0.9%,22.4µM*
O=C(OCc1ccccc1Cl)c1ccccc1C(=O)c1ccccc1,65.3*,19.3*,-15.3%,-17.6%,4.0%,3.4%
CC(C)CCN1NC2(CCCC(C)C2)NC1=S (stereo unspecified),24.7,8.4,-10.2%,13.3%,1.1%,-4.2%
Clc1cccc(CSc2ccc(-c3cccnc3)nn2)c1,50.7,28.9*,-0.5%,4.3%,-2.2%,3.6%
O=C(/C(=C(\[O-])c1ccccc1)[n+]1ccc2ccccc2c1)c1ccccc1,+,25.8*,-3.1%,?,?,-0.5%
COc1ccc(NC(=O)Nc2cccs2)cc1Cl,+,39.3*,-12.1%,15.4%,-12.7%,-1.1%
Cc1cccc(C)c1OCC(=O)Nc1ncn[nH]1,-14.4,-3.0,-7.3%,27.3%,-1.6%,-1.8%
Oc1ccc(C23CCCC2C2(CCCC2)c2ccc(O)cc2O3)c(O)c1 (stereo unspecified),·,·,4.7%,15.0%,·,·
O=C(Nc1ccccc1)Nc1ccc(Br)cc1F,110.2*,30.5*,-11.3%,-6.9%,-1.9%,2.0%
Cc1noc(Cn2c(=O)c3cc4c(cc3n(CC(=O)Nc3ccccc3F)c2=O)OCO4)n1,·,·,1.9%,·,·,·
O=C(CN1Cc2ccccc2C1=O)Nc1cc(F)ccc1F,·,·,1.1%,·,·,·
COC(=O)c1sccc1NC(=O)Nc1ccc(C)cc1C,-1.2,25.5,-1.9%,-5.2%,2.3%,1.8%
Cc1ccn2c(=O)nc(SCC(=O)c3ccc(Cl)cc3)nc2c1,·,·,-1.8%,4.5%,·,·
O=C(CSc1ccccc1F)NC(=O)c1ccccc1Br,·,·,-5.3%,9.9%,·,·
O=C(O)c1ccccc1Nc1cc(Cl)cc(Cl)c1,-0.6,-1.8,·,·,?,·
O=C(Cc1cccs1)Nc1ccc(NC(=O)c2ccco2)cc1,59.9*,23.6*,-4.3%,11.8%,-4.1%,-1.0%
CCCOC(=O)c1ccc(NC(=O)Cc2cccs2)cc1,50.5*,34.5*,-4.7%,-10.7%,-2.2%,5.3%
O=C(NCc1ccco1)/C(=C/c1cccc(C(F)(F)F)c1)c1nc2ccccc2[nH]1,-1.0,17.8*,-9.0%,-9.2%,-12.8%,-0.8%
O=C(NC1CCCCC1)C(c1ccco1)N(Cc1cccs1)C(=O)Cn1nnc2ccccc21 (stereo unspecified),-11.2,-1.5,5.8%,-6.0%,11.1%,0.0%
Cc1ccc(CNC(=O)c2cc3c(s2)-c2c(C)cccc2OC3)cc1,·,·,8.6%,·,·,·
